Experimental data reported in PubChem BioAssay (NCATS).
“And” between values parts separate entries of the source, which are not always exact repeats. Equal entries are not always repeated. Records with an inconclusive call do not appear. A call without a number means that no potency is given here. The source made the active and inactive calls. Calls come from the whole dose curve; as a rule, active = well fitted curve in the direction sought with a large enough effect; inconclusive = small, poorly fitted or top-dose-only effect, or another doubt; inactive = no such curve, though single readings can be large; an effect the other way counts as inactive or inconclusive.

What was measured:
[1] = biological target: Tyrosine-protein kinase Yes (Homo sapiens) (UniProt P07947); assay: qHTS for small molecule inhibitors of Yes1 kinase: Primary Screen (AID 686947); conditions: Yes1 kinase biochemical qHTS inhibition; series mostly up to 76.9 µM; note: nearly all actives have a fitted effect of over 60% in size; note: potency is the fitted concentration of half-maximal effect
Summary of the method: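 ADP-Glo luminescence reports ADP formed by 4 nM Yes1 phosphorylating poly(E4Y) (0.3 mg/mL) with 0.1 mM ATP for 60 min at room temperature, following 20 min compound preincubation; normalised between DMSO wells with and without enzyme.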

[2] = qHTS for small molecule inhibitors of Yes1 kinase: Counter Assay (AID 686950); conditions: series mostly up to 76.9 µM;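 note: no kinase present so only ADP-Glo detection of a fixed ADP amount is tested; luminescence from ADP-Glo reporting ADP in a fixed ATP and ADP mixture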
Summary of the method: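 No kinase present; 0.08 mM ATP + 0.02 mM ADP in 50 mM Tris pH 7.5, 10 mM MgCl2, 150 mM NaCl, 1 mM DTT; 20 min compound preincubation, 60 min RT, ADP-Glo luminescence, normalized to ATP/ADP (max) and ATP-only (min).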

Sequence of Tyrosine-protein kinase Yes (Homo sapiens) (P07947 whole entry, looked up): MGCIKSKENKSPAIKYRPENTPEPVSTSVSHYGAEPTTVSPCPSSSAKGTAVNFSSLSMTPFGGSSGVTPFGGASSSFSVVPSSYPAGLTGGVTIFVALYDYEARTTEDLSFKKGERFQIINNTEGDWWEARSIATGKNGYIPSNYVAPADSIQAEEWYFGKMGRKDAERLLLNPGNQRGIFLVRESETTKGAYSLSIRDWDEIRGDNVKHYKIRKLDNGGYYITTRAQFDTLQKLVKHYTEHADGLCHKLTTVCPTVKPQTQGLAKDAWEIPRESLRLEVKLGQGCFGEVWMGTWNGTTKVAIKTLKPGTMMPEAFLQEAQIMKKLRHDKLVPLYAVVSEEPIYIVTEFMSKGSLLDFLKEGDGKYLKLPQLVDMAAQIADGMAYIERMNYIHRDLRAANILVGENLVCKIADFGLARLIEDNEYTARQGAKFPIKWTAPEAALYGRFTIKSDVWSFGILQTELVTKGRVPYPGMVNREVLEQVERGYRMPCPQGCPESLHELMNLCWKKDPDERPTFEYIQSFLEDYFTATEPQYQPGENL

| SMILES | Potency [1] | outcome [2] |
| --- | --- | --- |
| Clc1ccc(CNc2nccc(-c3cnn4ncccc34)n2)cc1 | inactive | inactive |
| Nc1nccc(-c2c(-c3ccc(F)cc3)ncn2CCCN2CCOCC2)n1 | 9.23 µM (active) | inactive |
| CCCN(CCS(C)(=O)=O)Cc1ccc(-c2ccc3ncnc(Nc4ccc(OCc5cccc(F)c5)c(Cl)c4)c3c2)o1 | 6.54 µM (active) | inactive |
| CN1CCC(n2cnc(-c3ccc(F)cc3)c2-c2ccnc(Nc3ccccc3)n2)CC1 | 1.16 µM (active) | inactive |
| NC(=O)c1ccc(Oc2nccc(-c3c(-c4ccc(F)cc4)ncn3C3CCNCC3)n2)cc1 | 11.6 µM (active) | inactive |
| NS(=O)(=O)c1ccc(N=Nc2c(O)[nH]c3ccc(-c4cnco4)cc23)cc1 | inactive | inactive |
| COc1cccc(COc2cc(-n3cnc4ccccc43)sc2C(N)=O)c1 | inactive | inactive |
| COc1ccc(-c2coc3ncnc(N)c23)cc1 | 11.6 µM (active) | inactive |
| Fc1ccc(-c2ncn(C3CCNCC3)c2-c2ccnc(Oc3ccc(F)c(F)c3)n2)cc1 | inactive | inactive |
| O=C1Nc2ccc(-c3cccnc3)cc2C1=Cc1cc(Br)c(O)c(Br)c1 | 0.412 µM (active) | inactive |
| N#Cc1c(NC(=O)CN2CCOCC2)sc2c1CCCC2 | inactive | inactive |
| CC1=C(C(=O)Nc2cc(Cl)c3[nH]ncc3c2)C(c2ccc(C(F)(F)F)cc2)CC(=O)N1 (centres undefined) | 2.6 µM (active) | inactive |
| Cc1nc(-c2ccccc2)n2nc(NCCCN3CCOCC3)ncc12 | 32.8 µM (active) | inactive |
| CS(=O)(=O)Nc1ccc(N=Cc2c(O)[nH]c3ccccc23)cc1 | 3.68 µM (active) | inactive |
| Cc1ccc2c(-c3ccnc(Nc4ccc5c(c4)OCCO5)n3)c(-c3ccc(C(F)(F)F)cc3)nn2n1 | 0.823 µM (active) | inactive |
| CS(=O)(=O)CCNCc1ccc(-c2ccc3ncnc(Nc4ccc(OCc5cccc(F)c5)c(C(F)(F)F)c4)c3c2)o1 | inactive | inactive |
| COc1cccc(-c2c[nH]c3c(NN=Cc4ccncc4)ncnc23)c1 | 0.164 µM (active) | inactive |
| COC(=O)Nc1nc2ccc(Oc3ccc(NC(=O)Nc4cc(C(F)(F)F)ccc4F)cc3)cc2s1 | inactive | inactive |
| NC(=O)c1cccc(Nc2nccc(Nc3cccc(F)c3)n2)c1 | 1.16 µM (active) | inactive |
| CCS(=O)(=O)c1ccc(OC)c(Nc2ncc(-c3cccc(OC)c3)o2)c1 | 0.13 µM (active) | inactive |
| Nc1nc(-c2ccc3c(c2)C(=Cc2cc(Br)c(O)c(Br)c2)C(=O)N3)cs1 | 1.46 µM (active) | inactive |
| Cc1nn(C)c2cc(N(C)c3ccnc(Nc4cccc(S(N)(=O)=O)c4)n3)ccc12 | 1.16 µM (active) | inactive |
| N#Cc1cccc(Nc2ncc(-c3ccccc3)o2)c1 | 26 µM (active) | inactive |
| COc1cc(C=NNc2ncnc3c2cnn3Cc2ccccc2)ccc1O | 0.116 µM (active) | inactive |
| NS(=O)(=O)c1ccc(N=Nc2c(O)[nH]c3ccc(C(=O)NCCCn4ccnc4)cc23)cc1 | 2.6 µM (active) | inactive |
| COc1ccc(-c2ccncc2)cc1C(N)=O | inactive | inactive |

| SMILES | Potency [1] | outcome [2] |
| --- | --- | --- |
| CN1CCN(Cc2ccc(-c3cc4ncnc(Nc5ccc(OCc6cccc(F)c6)c(Cl)c5)c4s3)o2)CC1 | 0.823 µM (active) | inactive |
| CS(=O)(=O)CCNCc1nc(-c2ccc3ncnc(Nc4ccc(F)c(Cl)c4)c3c2)cs1 | 4.63 µM (active) | inactive |
| Fc1ccc(-c2cc(-c3cn[nH]c3-c3ccccn3)ccn2)cc1 | 29.2 µM (active) | inactive |
| NS(=O)(=O)c1cccc(Nc2cc(-c3ccc(F)cc3)[nH]n2)c1 | 3.68 µM (active) | inactive |
| NC(=O)CCc1ccccc1Oc1nccc(-c2c(-c3ccc(F)cc3)ncn2C2CCNCC2)n1 | inactive | inactive |
| O=C(OC1CNC(C#Cc2cc3ncnc(Nc4ccc(Cc5ccccc5)cc4)c3s2)C1)N1CCOCC1 (centres undefined) | 2.07 µM (active) | inactive |
| Cc1cc(-c2ccccn2)cc(C)c1C=Cc1cncc(-c2nn[nH]n2)c1 | 2.07 µM (active) | inactive |
| CCS(=O)(=O)c1ccc(OC)c(Nc2nccc(N(C)c3ccc4c(C)[nH]nc4c3)n2)c1 | 0.0519 µM (active) | inactive |
| COc1ccc2cc(-c3c(-c4ccncc4)nc(-c4ccc(S(C)(=O)=O)cc4C)n3C)ccc2c1 | 1.84 µM (active) | inactive |
| COc1cc2c(cc1Nc1nc(Nc3ccsc3C(N)=O)c3cc[nH]c3n1)N(C(=O)CN(C)C)CCC2 | inactive | inactive |
| Cc1ccc2c(-c3ccnc(Nc4ccccc4)n3)c(-c3ccc(F)cc3)nn2n1 | 0.116 µM (active) | inactive |
| COc1cccc(-n2nc(C)c3c(NN=C(C)c4ccncc4)ncnc32)c1 | inactive | inactive |
| OCc1ccc(-c2nc(-c3ccc4c(c3)OCO4)c(-c3ccccn3)[nH]2)cc1 | inactive | inactive |
| Nc1nccc(-c2c(-c3ccc(F)cc3)ncn2C2CCNCC2)n1 | 2.07 µM (active) and 6.54 µM (active) | inactive |
| CN1CCN(CCCNc2nc3ccc(Oc4ccc(NC(=O)Nc5cc(C(F)(F)F)ccc5F)cc4)cc3[nH]2)CC1 | inactive | inactive |
| COC(=O)Nc1nc2ccc(S(=O)(=O)c3ccc(NC(=O)Nc4cc(C(F)(F)F)ccc4F)cc3)cc2[nH]1 | inactive | inactive |
| COc1ccc2cc(-c3c(-c4ccncc4)nc(-c4ccc(S(C)=O)cc4C)n3C)ccc2c1 (centres undefined) | 1.64 µM (active) | inactive |
| Nc1ncnc2occ(-c3ccc(NC(=O)Nc4cc(C(F)(F)F)cc(C(F)(F)F)c4)cc3)c12 | 3.68 µM (active) | inactive |
| Fc1ccc(-c2nn3ncccc3c2-c2ccnc(Nc3ccc4c(c3)OCCO4)n2)cc1 | 0.0654 µM (active) | inactive |
| CN1CCC(C(=O)Nc2n[nH]c3nnc(-c4ccccc4)cc23)CC1 | 13 µM (active) | inactive |
| CCn1c(-c2nonc2N)nc2ccc(F)cc21 | inactive | inactive |
| COc1cc2ncn(-c3cc(OCc4ccccc4Cl)c(C(N)=O)s3)c2cc1OC | 5.19 µM (active) | inactive |
| CNC(=O)c1cc(-c2ccc(F)cc2)cc(-c2ccc(S(=O)(=O)N3CCCC3)cc2)c1N | inactive | inactive |
| COc1cc(C=NNc2ncnc3c2cnn3C(C)C)ccc1O | 0.184 µM (active) | inactive |
| COC(=O)Nc1nc2ccc(Oc3ccc(NC(=O)Nc4cccc(Cl)c4)cc3)cc2[nH]1 | inactive | inactive |
| Nc1nccc(C#Cc2cncnc2Nc2ccc(OCc3cccc(F)c3)c(Cl)c2)n1 | inactive | inactive |

| SMILES | Potency [1] | outcome [2] |
| --- | --- | --- |
| NC(=O)c1ccc2c(-c3ccnc(NCCCO)n3)c(-c3ccc(F)cc3)nn2c1 | 6.54 µM (active) | inactive |
| CN(C)c1cc2c(Nc3ccc4nc(Cc5ccccc5)[nH]c4c3)ncnc2cn1 | 0.412 µM (active) | inactive |
| C#Cc1cccc(Nc2ncnc3ccc(OCCCCNCCS(C)(=O)=O)cc23)c1 | 7.33 µM (active) | inactive |
| CCCNc1cccc(-n2ncc3c(NN=Cc4ccncc4)ncnc32)c1 | 0.0328 µM (active) | inactive |
| CC(C)COC(=O)c1ccc2[nH]c(O)c(C=Nc3ccc(S(N)(=O)=O)cc3)c2c1 | 9.23 µM (active) | inactive |
| COc1cc(C=NNc2ncnc3c2cnn3-c2ccccc2)ccc1O | 0.292 µM (active) | inactive |
| COc1ccc(-c2nn3ncccc3c2-c2ccnc(Nc3ccc(F)c(F)c3)n2)cc1 | 0.328 µM (active) | inactive |
| Cc1ccc(C(=O)NC2CCCCC2)cc1-c1ccc(C(=O)NCC2CC2)cc1 | inactive | inactive |
| Fc1cccc(COc2ccc(Nc3ncnc4sc(-c5ccco5)cc34)cc2Cl)c1 | inactive | inactive |
| NS(=O)(=O)c1ccc(N=Cc2c(O)[nH]c3ccc4ncsc4c23)cc1 | 823 nM (active) and 923 nM (active) | inactive |
| FC(F)(F)c1cccc(-c2nn3ncccc3c2-c2ccnc(Nc3ccc4c(c3)OCCO4)n2)c1 | 0.412 µM (active) | inactive |
| Cc1cc(O)cc(C)c1C=Cc1cncc(C(N)=O)c1 | 0.463 µM (active) | inactive |
| O=C(Nc1n[nH]c2cc(-c3cc(F)ccc3F)ccc12)C1CC1 | 26 µM (active) | inactive |
| COc1ccc2ncnc(Nc3ccc(OCc4ccccc4)cc3)c2c1 | 0.733 µM (active) | inactive |
| COc1ccc(-c2nn3ncccc3c2-c2ccnc(Nc3cccc(C(F)(F)F)c3)n2)cc1 | 0.582 µM (active) | inactive |
| c1ccc(Cc2nc3ccc(Nc4ncnc5ccccc45)cc3[nH]2)cc1 | 1.16 µM (active) | inactive |
| O=C1NC(=O)C(c2cccc(Cl)c2)=C1Nc1ccc(Cl)c(C(=O)O)c1 | inactive | inactive |
| c1ccc(COc2ccc(Nc3ncnc4ccc(-c5ccco5)cc34)cc2)cc1 | 3.68 µM (active) | inactive |
| COc1cccc(-n2ncc3c(NN=Cc4cccc(F)c4)ncnc32)c1 | 0.146 µM (active) | inactive |
| O=C1N=c2ccc(N=Cc3c(O)[nH]c4ccccc34)cc2=N1 | 2.92 µM (active) | inactive |
| NC(=O)c1sc(-n2cnc3ccccc32)cc1OCc1ccccc1Br | 18.4 µM (active) | inactive |
| CC(Oc1cc(-n2cnc3ccc(OCC4CCN(C)CC4)cc32)sc1C(N)=O)c1ccccc1C(F)(F)F (centres undefined) | 1.46 µM (active) | inactive |
| Cc1ccc(O)cc1Nc1ccnc2ccc(S(C)(=O)=O)cc12 | 0.0021 µM (active) | inactive |
| CCN1CCC(CC(=O)Nc2n[nH]c3nc(-c4cccs4)c(Br)cc23)CC1 | 26 µM (active) | inactive |
| COc1cc(Nc2ncc(-c3ccccc3)o2)cc(OC)c1OC | 0.328 µM (active) | inactive |
